This excerpt belongs to a sample that is enriched for the strongest signals.
Key:
Assay in all cases: glycan array binding signal (z-score within array); higher = stronger binding
[1] = target: Neu5Ac(a2-3)Gal(b1-4)GlcNAc(b1-3)Gal(b1-4)GlcNAc(b1-3)GalNAc; settings: glycan notation: IUPAC condensed, linker removed
In short: (§1)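 Glycan array binding is given as a within-array Z-score, which can be read as non-binding when negative. The arrays, 3228 of them, came from the Consortium for Functional Glycomics database and were retained only where the protein sequence was available. Z-scores were averaged across arrays of the same protein sequence at different concentrations or buffers and across linkers.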

[2] = target: Neu5Ac(a2-3)Gal(b1-4)GlcNAc(b1-3)Gal(b1-4)GlcNAc(b1-6)[Gal(b1-3)]GalNAc; settings: glycan notation: IUPAC condensed, linker removed
In short: as §1

[3] = target: Neu5Ac(a2-3)Gal(b1-4)GlcNAc(b1-6)[Gal(b1-3)]GalNAc; settings: glycan notation: IUPAC condensed, linker removed
In short: as §1

[4] = target: Neu5Ac(a2-3)Gal(b1-4)[Fuc(a1-3)]GlcNAc(b1-3)Gal; settings: glycan notation: IUPAC condensed, linker removed
In short: as §1

[5] = target: Neu5Ac(a2-3)[GalNAc(b1-4)]Gal(b1-4)GlcNAc(b1-3)GalNAc; settings: glycan notation: IUPAC condensed, linker removed
In short: as §1

[6] = target: Neu5Ac(a2-6)Gal(b1-4)GlcNAc; settings: glycan notation: IUPAC condensed, linker removed
In short: as §1

[7] = target: Neu5Ac(a2-6)Gal(b1-4)GlcNAc(b1-2)Man; settings: glycan notation: IUPAC condensed, linker removed
In short: as §1

[8] = target: Neu5Ac(a2-6)Gal(b1-4)GlcNAc(b1-2)Man(a1-3)[Man(a1-6)]Man(b1-4)GlcNAc(b1-4)GlcNAc; settings: glycan notation: IUPAC condensed, linker removed
In short: as §1

[9] = target: Neu5Ac(a2-6)Gal(b1-4)GlcNAc(b1-2)[Neu5Ac(a2-6)Gal(b1-4)GlcNAc(b1-6)]Man(a1-6)[Neu5Ac(a2-6)Gal(b1-4)GlcNAc(b1-2)Man(a1-3)][GlcNAc(b1-4)]Man(b1-4)GlcNAc(b1-4)GlcNAc; settings: glycan notation: IUPAC condensed, linker removed
In short: as §1

[10] = target: Neu5Ac(a2-6)Gal(b1-4)GlcNAc(b1-6)[Gal(b1-3)GlcNAc(b1-3)]Gal(b1-4)Glc; settings: glycan notation: IUPAC condensed, linker removed
In short: as §1

[11] = target: Neu5Ac(a2-6)Gal(b1-4)GlcNAc6S; settings: glycan notation: IUPAC condensed, linker removed
In short: as §1

Neu5Ac(a2-6)GalNAc = settings: glycan notation: IUPAC condensed, linker removed
In short: as §1

[12] = target: Neu5Ac(a2-8)Neu5Ac(a2-3)Gal(b1-4)Glc; settings: glycan notation: IUPAC condensed, linker removed
In short: as §1

[13] = target: Neu5Ac(a2-8)Neu5Ac(a2-8)Neu5Ac(a2-3)[Gal(b1-3)GalNAc(b1-4)]Gal(b1-4)Glc; settings: glycan notation: IUPAC condensed, linker removed
In short: as §1

[14] = target: Neu5Ac(a2-8)Neu5Gc(a2-3)Gal(b1-4)GlcNAc; settings: glycan notation: IUPAC condensed, linker removed
In short: as §1

[15] = target: Fuc(a1-2)Gal(b1-3)GalNAc(b1-4)[Neu5Ac(a2-3)]Gal(b1-4)Glc; settings: glycan notation: IUPAC condensed, linker removed; mutation: D325A
In short: as §1

Fuc(a1-2)Gal(b1-3)GlcNAc = settings: glycan notation: IUPAC condensed, linker removed; mutation: D325A
In short: as §1

[16] = target: Fuc(a1-2)Gal(b1-4)GlcNAc(b1-3)Gal(b1-4)GlcNAc; settings: glycan notation: IUPAC condensed, linker removed; mutation: D325A
In short: as §1

[17] = target: Fuc(a1-2)[Gal(a1-3)]Gal(b1-4)Glc; settings: glycan notation: IUPAC condensed, linker removed; mutation: D325A
In short: as §1

[18] = target: Fuc(a1-2)[GalNAc(b1-3)]Gal; settings: glycan notation: IUPAC condensed, linker removed; mutation: D325A
In short: as §1

[19] = target: Fuc(a1-3)[Gal3S(b1-4)]Glc6S; settings: glycan notation: IUPAC condensed, linker removed; mutation: D325A
In short: as §1

[20] = target: Fuc(a1-3)[Gal3S(b1-4)]GlcNAc; settings: glycan notation: IUPAC condensed, linker removed; mutation: D325A
In short: as §1

Gal(a1-3)GalNAc = settings: glycan notation: IUPAC condensed, linker removed; mutation: D325A
In short: as §1

[21] = target: Gal(b1-3)GlcNAc(b1-3)Gal(b1-4)GlcNAc; settings: glycan notation: IUPAC condensed, linker removed; mutation: D325A
In short: as §1

[22] = target: Gal(b1-4)GlcNAc(b1-2)Man(a1-3)[Gal(b1-4)GlcNAc(b1-2)Man(a1-6)]Man(b1-4)GlcNAc(b1-4)GlcNAc; settings: glycan notation: IUPAC condensed, linker removed; mutation: D325A
In short: as §1

[23] = target: Gal(b1-4)GlcNAc(b1-3)Gal(b1-3)GlcNAc; settings: glycan notation: IUPAC condensed, linker removed; mutation: D325A
In short: as §1

Gal3S(b1-3)GalNAc = settings: glycan notation: IUPAC condensed, linker removed; mutation: D325A
In short: as §1

Gal4S6S(b1-4)GlcNAc = settings: glycan notation: IUPAC condensed, linker removed; mutation: D325A
In short: as §1

GlcA(b1-6)Gal = settings: glycan notation: IUPAC condensed, linker removed; mutation: D325A
In short: as §1

[24] = target: GlcNAc(b1-4)Gal(b1-4)GlcNAc; settings: glycan notation: IUPAC condensed, linker removed; mutation: D325A
In short: as §1

[25] = target: Man(a1-2)Man(a1-2)Man(a1-3)Man; settings: glycan notation: IUPAC condensed, linker removed; mutation: D325A
In short: as §1

[26] = target: Man(a1-2)Man(a1-3)[Man(a1-2)Man(a1-6)]Man(a1-6)[Man(a1-2)Man(a1-2)Man(a1-3)]Man; settings: glycan notation: IUPAC condensed, linker removed; mutation: D325A
In short: as §1

[27] = target: Man(a1-2)Man(a1-6)[Man(a1-3)]Man(a1-6)[Man(a1-2)Man(a1-2)Man(a1-3)]Man; settings: glycan notation: IUPAC condensed, linker removed; mutation: D325A
In short: as §1

[28] = target: Man(a1-3)[Man(a1-6)]Man(a1-6)[Man(a1-2)Man(a1-3)]Man(b1-4)GlcNAc(b1-4)GlcNAc; settings: glycan notation: IUPAC condensed, linker removed; mutation: D325A
In short: as §1

[29] = target: Man(a1-3)[Man(a1-6)]Man(a1-6)[Man(a1-3)]Man; settings: glycan notation: IUPAC condensed, linker removed; mutation: D325A
In short: as §1

[30] = target: Neu5Gc(a2-3)Gal(b1-4)[Fuc(a1-3)]GlcNAc; settings: glycan notation: IUPAC condensed, linker removed; mutation: D325A
In short: as §1

B1: CM2 (Cordyceps militaris) (protein)
chain: MEIAEQNVGKSCAIVNLIPPKEGSNIWTAKQVTIARNLPPNRGTGRHQIDWSFGPVKVTGYVDTTNWEIGVTVSIMGIDLGTVYGNLRDGVVLNVDLFLAKGQVRFYLKNGNEVWVHLSVEIRFDGKFEGDYKIITV
Q: With B1 as the binder, how does the “glycan array binding signal (z-score)” value [1] read?
A: 3.11

Q: What about the “glycan array binding signal (z-score)” value [2] of the same binder?
A: -1.25

Q: What about the “glycan array binding signal (z-score)” value [3] of the same binder?
A: -0.406

Q: What about the “glycan array binding signal (z-score)” value [4] of the same binder?
A: 0.036

Q: And the “glycan array binding signal (z-score)” value [5]?
A: 0.919

Q: And the “glycan array binding signal (z-score)” value [6]?
A: -0.125

Q: And the “glycan array binding signal (z-score)” value [7]?
A: 2.54

Q: And the “glycan array binding signal (z-score)” value [8]?
A: -0.907

Q: What about the “glycan array binding signal (z-score)” value [9] of the same binder?
A: -0.924

Q: And the “glycan array binding signal (z-score)” value [10]?
A: -1.25

Q: And the “glycan array binding signal (z-score)” value [11]?
A: -1.69

Q: What about the “glycan array binding signal (z-score)” value (Neu5Ac(a2-6)GalNAc) of the same binder?
A: 0.447

Q: And the “glycan array binding signal (z-score)” value [12]?
A: -0.496

Q: What about the “glycan array binding signal (z-score)” value [13] of the same binder?
A: -0.622

Q: And the “glycan array binding signal (z-score)” value [14]?
A: -1.52

B2: Surfactant Protein D (Human); Neck + Carbohydrate Recognition Domain (NCRD) (Homo sapiens) (protein)
chain: MLLFLLSALVLLTQPLGYLEAEMKTYSHRTMPSACTLVMCSSVESGLPGRDRDGREGPRGEKGDPGLPGAAGQAGMPGQAGPVGPKGDNGSVGEPGPKGDTGPSGPPGPPGVPGPAGREGALGKQGNIGPQGKPGPKGEAGPKGEVGAPGMQGSAGARGLAGPKGERGVPGERGVPGNTGAAGSAGAMGPQGSPGARGPPGLKGDKGIPGDKGAKGESGLPDVASLRQQVEALQGQVQHLQAAFSQYKKVELFPNGQSVGEKIFKTAQFVKPFTEAQLLCTQAGGQLASPRSAAENAALQQLVVAKNEAAFLSMTDSKTEGKFTYPTGESLVYSNWAPGEPNDAGGSEDCVEIFTNGKWNDRACGEKRLVVCEF
Q: With B2 as the binder, how does the “glycan array binding signal (z-score)” value [15] read?
A: -0.163

Q: What about the “glycan array binding signal (z-score)” value (Fuc(a1-2)Gal(b1-3)GlcNAc) of the same binder?
A: -0.276

Q: What about the “glycan array binding signal (z-score)” value [16] of the same binder?
A: -0.226

Q: And the “glycan array binding signal (z-score)” value [17]?
A: -0.272

Q: What about the “glycan array binding signal (z-score)” value [18] of the same binder?
A: -0.268

Q: What about the “glycan array binding signal (z-score)” value [19] of the same binder?
A: -0.246

Q: And the “glycan array binding signal (z-score)” value [20]?
A: -0.269

Q: And the “glycan array binding signal (z-score)” value (Gal(a1-3)GalNAc)?
A: -0.164

Q: And the “glycan array binding signal (z-score)” value [21]?
A: -0.267

Q: And the “glycan array binding signal (z-score)” value [22]?
A: -0.273

Q: And the “glycan array binding signal (z-score)” value [23]?
A: -0.269

Q: What about the “glycan array binding signal (z-score)” value (Gal3S(b1-3)GalNAc) of the same binder?
A: -0.274

Q: What about the “glycan array binding signal (z-score)” value (Gal4S6S(b1-4)GlcNAc) of the same binder?
A: -0.275

Q: And the “glycan array binding signal (z-score)” value (GlcA(b1-6)Gal)?
A: -0.26

Q: What about the “glycan array binding signal (z-score)” value [24] of the same binder?
A: -0.128

Q: And the “glycan array binding signal (z-score)” value [25]?
A: 5.67

Q: And the “glycan array binding signal (z-score)” value [26]?
A: 5.16

Q: And the “glycan array binding signal (z-score)” value [27]?
A: 4.8

Q: And the “glycan array binding signal (z-score)” value [28]?
A: 4.71

Q: What about the “glycan array binding signal (z-score)” value [29] of the same binder?
A: 4.73

Q: And the “glycan array binding signal (z-score)” value [30]?
A: -0.27

Reference: the supplement of paper PMC8728848
